Bioassay records: PubChem, National Center for Advancing Translational Sciences (NCATS)
Rows were chosen to be rich in hits. Some 3.3% of all compounds tested hit in one or more screens of this group.
RE007 growth inh – less growth of the S. pombe RE007 Vpr strain | S. pombe RE007 Vpr strain, BacTiter-Glo ATP luminescence, 24 h | Potency, µM (doses to about 92.2 µM), inactives show top-dose activity change, negative = less growth, actives largely listed as inhibitors | 360,000 compounds, 0.21% hits; active = well fitted falling curve with a large enough effect; inconclusive = small, poorly fitted or top-dose-only effect; inactive = no such curve, though single readings can be large or run the other way; note: % is set by controls: 0 for no effect and ±100 for the full control effect; nearly all actives have a fitted effect of over 50% in size
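Fission yeast RE007 carrying one integrated HIV-1 vpr copy, seeded at OD 0.01 in PMG+AL medium with 23 nL pinned compound. Grown 24 h at 30 degrees; viability read by BacTiter-Glo luminescence after 5 min.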
AmpC inh detg – AmpC beta-lactamase inhibition with detergent present | P00811 | AmpC hydrolysis of nitrocefin, absorbance 480 nm, 0.01% Triton | Potency, µM (top dose mostly 114 µM), without a hit: top-dose activity change, negative = inhibition, usual class: inhibitors | 370,000 compounds, 0.041% hits | AID 485294;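 note: 0% = no-compound wells and -100% = no-enzyme wells; nearly all actives have a fitted effect of over 25% in size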
Target sequence (P00811 whole entry, looked up): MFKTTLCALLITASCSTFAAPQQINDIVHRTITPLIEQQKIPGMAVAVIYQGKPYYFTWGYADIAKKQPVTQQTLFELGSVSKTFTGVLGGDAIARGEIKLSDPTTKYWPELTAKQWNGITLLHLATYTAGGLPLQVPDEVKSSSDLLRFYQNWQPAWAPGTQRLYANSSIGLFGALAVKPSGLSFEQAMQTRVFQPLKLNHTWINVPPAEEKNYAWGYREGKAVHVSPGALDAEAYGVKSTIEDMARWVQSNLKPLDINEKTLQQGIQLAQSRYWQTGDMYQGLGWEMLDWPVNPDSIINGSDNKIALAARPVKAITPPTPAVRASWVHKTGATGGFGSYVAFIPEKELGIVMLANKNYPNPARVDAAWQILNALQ
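AmpC (5.3 nM in the dispensed reagent) in 20 mM phosphate pH 7.0 with 0.01% (detergent screen) or 0.0001% Triton X-100 was preincubated with compounds for 15 min at room temperature. Nitrocefin was then added from an 800 uM solution, and hydrolysis was followed at 480 nm.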
Tb PYK inh – T. brucei pyruvate kinase inhibition. 410,000 compounds, 0.12% hits. AID 624173. Potency, µM (top dose mostly 76.8 µM), for inactives: at the highest dose activity, negative = inhibition, usual class: inhibitors. TbPYK enzyme, Kinase-Glo Plus ATP luminescence, 45 min. Q57TT1; note: % is set by controls: 0 for no effect and ±100 for the full control effect; nearly all actives have a fitted effect of over 50% in size
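Luminescent Kinase-Glo Plus end-point after 45 min room-temperature reaction of T. brucei pyruvate kinase started with 130 uM ADP (final). Buffer TEA 50 mM pH 7.2 with KCl, MgCl2, BSA, Tween-20; titration-based qHTS with fitted concentration-effect curves.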
SARS PLP yeast – SARS-CoV PLP inhibition in yeast; AID 485353; 330,000 compounds, 0.19% hits; Potency, µM (top dose mostly 32.9 µM), for inactives: at the highest dose activity, positive = growth rescue, hits mostly activators; S. cerevisiae expressing SARS-CoV PLpro, growth rescue; calls by dose curve; note: 0% is about no effect; nearly all actives have a fitted effect of over 55% in size
AmpC inh no detg – AmpC beta-lactamase inhibition without detergent; 330,000 compounds, 0.52% hits; AmpC nitrocefin hydrolysis, absorbance 480 nm, 0.0001% Triton; AID 485341; Potency, µM (highest dose often 57.1 µM), inactives show top-dose activity change, negative = inhibition, usual class: inhibitors;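 note: plate controls were no compound for no effect and no enzyme for full effect; nearly all actives have a fitted effect of over 20% in size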
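20 mM phosphate pH 7.0 + 0.01% (detergent screen) or 0.0001% Triton X-100; 5.3 nM AmpC reagent; cpd preinc 15 min RT; nitrocefin (800 uM stock) to start; A480 q20 s × 4 min; Activity was normalised to no-enzyme and no-compound control wells.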
Sm TGR inh – S. mansoni TGR enzyme inhibition; AID 485364; purified TGR, DTNB reduction, TNB absorbance 405 nm; Potency, µM (highest dose often 114 µM), for the others: top-dose activity change, negative = inhibition, most hits filed as inhibitors; Q962Y6; 360,000 compounds, 3% hits; note: % is set by controls: 0 for no effect and ±100 for the full control effect; nearly all actives have a fitted effect of over 60% in size
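TGR 20 nM + NADPH 100 uM (dispensed conc.), cpd preinc 15 min RT; start with NADPH (500 uM addition) then DTNB (15 mM addition). Kinetic TNB absorbance, 405 nm filter. Four-parameter Hill fit across titration.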
Numbers without * were called inactive; ? = inconclusive; . = no result shown; [ ] = remark or other dose. Unless noted, calls come from the whole dose curve; as a rule, active = well fitted curve in the direction sought with a large enough effect; inconclusive = small, poorly fitted or top-dose-only effect, or another doubt; inactive = no such curve, though single readings can be large; an effect the other way counts as inactive or inconclusive. Potency is the fitted concentration of half-maximal effect.

SMILES	RE007 growth inh	AmpC inh detg	Tb PYK inh	SARS PLP yeast	AmpC inh no detg	Sm TGR inh
CCc1nnc(NC(=O)c2cc(-c3ccco3)nc3ccccc23)s1	15%	-19%	-11%	-1%	?	16µM*
Cc1cc(CN2CCC(N3CCC(C(=O)NC4CC4)CC3)CC2)cc(C)c1O	21%	2%	0%	2%	-5%	45µM*
COc1cc(NC(=O)Cn2ncc3c([nH]c4ccc(C)cc43)c2=O)cc(OC)c1OC	.	-6%	-4%	.	.	0%
O=C(CCl)Nc1nccs1	36%	4%	1%	10%	-10%	3.2µM*
CCc1ccc(NC(=O)c2cc(CN3CCOCC3)on2)cc1	.	17%	0%	.	.	1%
COc1cc(CNC(=O)c2cnc3c(-c4cccc(C)c4)c(C)nn3c2C)cc(OC)c1OC	.	-2%	1%	.	.	-2%
O=C(NCc1ccco1)C1CCN(C(=O)N2CCOc3ccc(Cl)cc32)CC1	.	13%	-2%	.	.	-3%
O=C1OCCC1Sc1nnc(-c2ccc(Br)cc2)o1 (stereo not given)	2%	-10%	4%	-7%	-15%	-8%
O=C(/C=C/c1ccco1)Nc1ccccc1N1CCCCC1	-2%	-9%	-3%	-4%	-28%	45µM*
Cc1ccc(NC(=O)CCC(=O)N2CCSc3ccccc32)cc1Cl	.	12%	2%	.	.	7%
Cc1ccc(S(=O)(=O)Nc2nc3n(n2)C(c2ccc(Cl)cc2)C=C(c2ccccc2)N3)cc1 (stereo not given)	.	11%	-4%	.	.	2%
Cc1ccc2c(c1)c1c(c(=O)n(Cc3ccccc3)c(=O)n1CC(=O)Nc1ccccc1C)n2C	.	1%	-12%	.	.	0%
CCCCn1c(C(C)NC(=O)CC)nc2ccccc21 (stereo not given)	15%	?	1%	-6%	-2%	5%
COc1ccc(-c2nc(CS(=O)CC(=O)N3CCOCC3)c(C)o2)cc1OC (stereo not given)	-6%	-6%	0%	-3%	16%	40µM*
CC(=O)c1cccc(N2Cc3ccccc3C2=NC(=O)CCl)c1	-2%	-8%	-7%	0%	-3%[2.29 µM]	18µM*
CCC(C(=O)Nc1cc(F)ccc1F)n1nc(-c2cc(C)ccc2C)ccc1=O (stereo not given)	.	11%	-6%	.	.	-6%
COc1ccc(S(=O)(=O)N(C)CC(=O)Nc2c(F)cccc2F)cc1	3%	-1%	5%	1%	0.14µM*	1%
Nc1c(C(=O)N2CCOCC2)sc2nc(N3CCOCC3)c3c(c12)CCCC3	10%	-2%	16µM*	1%	16%	-17%
CC(C)c1ccccc1NC(=O)COC(=O)c1c2c(nc3ccccc13)CCN(Cc1ccccc1)C2	4%	-4%	-12%	-12%	3.5µM*	-2%
Cc1cccc(-c2c3c(=O)n(C)c(=O)n(C)c3cn2CC2CCCO2)c1 (stereo not given)	2%	-2%	-13%	1%	-12%	35µM*
O=C(CN1C(=O)c2ccccc2C1=O)NCC1CCCO1 (stereo not given)	-3%	-5%	0%	6%	-9%	-10%
Cc1ccc(C)c(CN2C(=O)c3ccccc3S(=O)c3ccc(C(=O)NCCC4=CCCCC4)cc32)c1 (stereo not given)	.	19%	3%	.	.	4%
COc1ccc(OC)c(C2CC(=O)N3CN(c4ccc(C)c(Cl)c4)CSC3=C2C#N)c1 (stereo not given)	-8%	?	?	-1%	-44%	20µM*
COc1cc([N+](=O)[O-])c(OC)cc1SCc1n[nH]c(=S)n1-c1ccc(F)cc1	-11%	-3%	?	1%	-5%	10%
COc1ccc(-c2nnc(SCC(=O)Oc3c(C)cccc3C)o2)cc1OC	.	24%	-4%	.	.	4%
Cc1cccc(-c2nc(CN3CCCC(C(=O)NCCc4ccc(Cl)cc4)C3)c(C)o2)c1 (stereo not given)	.	19%	0%	.	.	-2%
